Test results published in PubChem BioAssay (NCATS).
Inconclusive results are not listed. Activity calls are given as the source filed them. Unless noted, the call rests on the fitted dose curve; in most records, active means well fitted curve in the direction sought with a large enough effect; inconclusive means small, poorly fitted or top-dose-only effect, or another doubt; inactive means no such curve, though single readings can be large; an effect the other way counts as inactive or inconclusive.

How the values were obtained:
[1] = Primary qHTS for inhibitors of nuclear receptor binding SET domain protein 2 (NSD2) in an isogenic RCH-ACV NSD2 p.E1099K mutant (9B) (AID 1645876); further: potency means the concentration at half of the fitted maximal effect; nearly all actives have a fitted effect of over 70% in size
[2] = Primary qHTS for inhibitors of nuclear receptor binding SET domain protein 2 (NSD2) in an RCH-ACV wild type WT cells (2C) (AID 1645877); further: potency means the concentration at half of the fitted maximal effect; nearly all actives have a fitted effect of over 70% in size
[3] = molecular target: Glutathione peroxidase 1 (Homo sapiens) (UniProt P07203); experiment: Primary qHTS Assay for Inhibitors of Recombinant Selenoprotein Glutathione Peroxidase 1 (GPX1) (AID 1845191); further: nearly all actives have a fitted effect of over 65% in size
In short: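 NADPH consumption tracked by fluorescence at 340/450 nm between t=0 and t=15 min, room temperature. Final mix: 10 nM GPX1, 100 nM glutathione reductase, 1 mM GSH, 0.5 mM NADPH, 0.5 mM cumene hydroperoxide, 0.01% BSA; 30 min compound–enzyme preincubation.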

[4] = molecular target: Phospholipid hydroperoxide glutathione peroxidase GPX4 (Homo sapiens) (UniProt P36969); experiment: Primary qHTS Assay for Inhibitors of Recombinant Selenoprotein Glutathione Peroxidase 4 (GPX4) (AID 1845192); further: series mostly up to about 50 µM; on the % scale 0 is the no-effect control and ±100 the full control effect; nearly all actives have a fitted effect of over 65% in size
In short: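 NADPH consumption followed by fluorescence at 340/450 nm, t=0 and after 15 min at room temperature. Reaction started with cumene hydroperoxide (0.5 mM final) after 30 min compound–GPX4 preincubation; final 200 nM GPX4, 100 nM GR, 1 mM GSH, 0.5 mM NADPH.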

[5] = qHTS drug screen for cell cycle checkpoint inhibitors in PARPi-resistant BRCA-mutant ovarian cancer cell lines. (AID 1963452; calls by dose curve; further: potency means the concentration at half of the fitted maximal effect); settings: PEO1/OlaR viability, CellTiter-Glo luminescence, 96 h; for Z-AUC: stronger effect = lower value
In short: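 PEO1, PEO4 and PEO1/OlaR ovarian cancer cells, 600 per well, exposed 96 h at 37C to a dilution series. Viability read by CellTiter-Glo luminescence, normalized to DMSO and empty wells; activity summarized as Z-AUC.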

[6] = measured here: PEO1 parental Z-AUC

Chain of Phospholipid hydroperoxide glutathione peroxidase GPX4 (Homo sapiens) (P36969 whole entry, looked up): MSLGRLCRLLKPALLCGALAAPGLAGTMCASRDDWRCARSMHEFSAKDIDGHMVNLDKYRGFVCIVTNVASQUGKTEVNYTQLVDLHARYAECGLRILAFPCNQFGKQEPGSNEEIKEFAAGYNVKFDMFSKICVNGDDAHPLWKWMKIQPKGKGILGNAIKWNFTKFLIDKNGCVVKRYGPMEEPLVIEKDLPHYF
Chain of Glutathione peroxidase 1 (Homo sapiens) (P07203 whole entry, looked up): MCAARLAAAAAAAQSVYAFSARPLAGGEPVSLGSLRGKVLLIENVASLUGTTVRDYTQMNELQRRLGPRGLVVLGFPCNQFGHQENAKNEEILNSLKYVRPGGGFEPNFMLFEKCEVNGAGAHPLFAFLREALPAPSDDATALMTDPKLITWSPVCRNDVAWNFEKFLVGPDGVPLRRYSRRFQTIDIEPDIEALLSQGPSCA

## COc1ccc(/C=C\c2cc(OC)c(OC)c(OC)c2)cc1O
[1]
  Potency: 0.0105 µM (active)
[2]
  Potency: 0.0093 µM (active)
[3]
  Potency: inactive
[4]
  Potency: inactive
[5]
  Potency: 0.0078 µM (active)
[5]; [6]
  Z-AUC: -1.52
[5]; measured here: PEO4 Z-AUC
  Z-AUC: -1.81

## Cc1ccc(-c2nn(C(C)(C)CNC(=O)c3ccncc3)c3ncnc(N)c23)cc1
[1]
  Potency: 8.33 µM (active)
[2]
  Potency: 7.42 µM (active)
[3]
  Potency: inactive
[4]
  Potency: inactive
[5]
  Z-AUC: -0.525 (inactive)
[5]; [6]
  Z-AUC: -1.23
[5]; measured here: PEO4 Z-AUC
  Z-AUC: -1.14

## N#Cc1cc2cc(CN3CCC(Nc4ncnc5sc(CC(F)(F)F)cc45)CC3)c(O)cc2n1Cc1cn[nH]c1
[1]
  Potency: 13.2 µM (active)
[2]
  Potency: 11.8 µM (active)
[3]
  Potency: inactive
[5]
  Z-AUC: -1.24 (inactive)
[5]; [6]
  Z-AUC: -1.35
[5]; measured here: PEO4 Z-AUC
  Z-AUC: -1.55

## C=CC(=O)Nc1ccc(F)c(-c2ncnc3[nH]cc(C(=O)OCC)c23)c1
[1]
  Potency: 16.6 µM (active)
[2]
  Potency: 14.8 µM (active)
[3]
  Potency: inactive
[5]
  Z-AUC: 0.543 (inactive)
[5]; [6]
  Z-AUC: 0.95
[5]; measured here: PEO4 Z-AUC
  Z-AUC: 0.747

## C/C=C/C/C=C/CCC(=O)[C@H]1O[C@H]1C(N)=O
[1]
  Potency: 11.8 µM (active)
[2]
  Potency: 13.2 µM (active)
[3]
  Potency: inactive
[5]
  Z-AUC: -0.297 (inactive)
[5]; [6]
  Z-AUC: -0.147
[5]; measured here: PEO4 Z-AUC
  Z-AUC: -0.049

## C=CC(=O)N1CC[C@@H](Oc2nc(Nc3ccc(N4CCC(N5CCN(C)CC5)CC4)cc3)c(C(N)=O)nc2CC)C1
[1]
  Potency: 0.91 µM (active)
[2]
  Potency: 1.62 µM (active)
[3]
  Potency: inactive
[5]
  Potency: 1.69 µM (active)
[5]; [6]
  Z-AUC: -1.18
[5]; measured here: PEO4 Z-AUC
  Z-AUC: -1.49

## Cc1ccc(C(=O)OCc2ccc([C@@H](CN)C(=O)Nc3ccc4cnccc4c3)cc2)c(C)c1
[1]
  Potency: 4.07 µM (active)
[2]
  Potency: 3.62 µM (active)
[4]
  Potency: inactive
[5]
  Z-AUC: -1.52 (inactive)
[5]; [6]
  Z-AUC: -0.919
[5]; measured here: PEO4 Z-AUC
  Z-AUC: -0.26

## Cc1ccc(Nc2nnc(Cc3ccncc3)c3ccccc23)cc1Br
[1]
  Potency: 14.8 µM (active)
[2]
  Potency: 13.2 µM (active)
[3]
  Potency: inactive
[4]
  Potency: inactive
[5]
  Z-AUC: 0.372 (inactive)
[5]; [6]
  Z-AUC: 0.414
[5]; measured here: PEO4 Z-AUC
  Z-AUC: -0.215

## CCOC(=O)C1=CCCCC1S(=O)(=O)Nc1ccc(F)cc1Cl (centres undefined)
[1]
  Potency: 20.9 µM (active)
[2]
  Potency: 18.6 µM (active)
[3]
  Potency: inactive
[5]
  Z-AUC: 1.33 (inactive)
[5]; [6]
  Z-AUC: 1.11
[5]; measured here: PEO4 Z-AUC
  Z-AUC: 1.15

## COc1cc(Nc2cnc(C#N)c(O[C@H](C)CN(C)C)n2)ncc1-c1cnn(C)c1
[1]
  Potency: 0.148 µM (active)
[2]
  Potency: 0.833 µM (active)
[3]
  Potency: inactive
[4]
  Potency: inactive
[5]
  Z-AUC: -0.958 (inactive)
[5]; [6]
  Z-AUC: -0.63
[5]; measured here: PEO4 Z-AUC
  Z-AUC: -0.472
